This is an account of results in PubChem BioAssay AID743449 (Broad Institute, 2014).

The whole screen tested about 9,900 compounds, of which about 90 (0.9%) were called active. Another 2% or so got no clear call; they are omitted. Many of the other results were omitted from the sample, so actives are more common in it than they were. Values without a mark were called inactive.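 The calls were made as follows: active = mean normalized replicate activity at least 50 and at least half of replicates each reaching 50; inconclusive = only one of the two criteria met; inactive = neither criterion met.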

The experiment can be described thus: YAP1 pathway inhibitors via CTGF transcript, primary screen, DLD1 colon cancer cells, RT-qPCR, single point (AID 743449).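 Also: 0% = neutral control wells and 100% = dasatinib control wells; higher means stronger suppression of CTGF expression like dasatinib.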 Conditions: DLD1 CTGF mRNA qPCR, 24 h; at 12.5 µM; hits give high values.
As to `O=C(C[C@@H]1CC[C@@H]2[C@H](COC[C@H](O)CN2C(=O)c2ccc(F)cc2)O1)N1CCCCC1`, the inhibition is 4.67%.
Regarding `C[C@H](O)C#Cc1ccc([C@@H]2[C@@H](CO)N3CCCCN(C(=O)c4ccc5c(c4)OCO5)C[C@H]23)cc1`, the inhibition was -21.5%.
For `CC(C)(C)[S@](=O)N1Cc2cc(C(=O)NCc3ccccn3)nc(-c3cccc(-c4ccccc4F)c3)c2[C@@H]1CCO`, the inhibition was 53% (active).
On to `C[C@@H]1CN([C@H](C)CO)C(=O)c2cccc(NC(=O)c3nc4ccccc4s3)c2O[C@@H]1CN(C)C(=O)Nc1ccc2c(c1)OCO2`, for which the inhibition is 6.24%.
In the case of `CC(C)(C)[S@@](=O)N1Cc2cc(C(=O)NCc3ccccn3)nc(-c3cccc(-c4ccccc4F)c3)c2[C@H]1CCO`, the inhibition was -29.9%.
In the case of `COc1ccccc1NC(=O)N1CCCCN2[C@H](CO)[C@H](c3ccc(-c4cccc(C#N)c4)cc3)[C@@H]2C1`, the inhibition is 52.5% (active).
Under `CN(C)CC(=O)N1CC2(C1)[C@H](c1ccccc1)[C@H](CO)N2S(C)(=O)=O` stands -45.5%.
The figure for `CC(=O)N1CCCCN2[C@H](CO)[C@H](c3ccc(-c4ccccc4)cc3)[C@H]2C1` is 9.46%; for `COCCNC(=O)C[C@@H]1C[C@H]2c3cc(NC(=O)CN(C)C)ccc3O[C@H]2[C@H](CO)O1` it is 0.098%.
In the case of `O=C(c1cccc(F)c1)N1CCCCN2[C@H](C1)[C@@H](c1ccc(C#CC3(O)CCCC3)cc1)[C@@H]2CO`, the inhibition is 30.5%.
For `CC(C)(C)S(=O)N1Cc2cc(C(=O)NCc3ccc4c(c3)OCO4)nc(-c3cccc(-c4cccc(F)c4)c3)c2[C@@H]1CCO` (stereo partly drawn), the inhibition is 55.2% (active).
For `N#C[C@@H]1[C@H](c2ccc(-c3cccc(F)c3)cc2)[C@@H](CO)N1C(=O)CN1CCOCC1`, the inhibition is 0.153%.
The figure for `C[C@@H]1CN([C@@H](C)CO)C(=O)c2ccccc2-c2ccccc2CO[C@H]1CN(C)C(=O)Nc1cccc(C(F)(F)F)c1` is 64.7% (active).
The figure for `Cc1ccc(S(=O)(=O)Nc2ccc3c(c2)C(=O)N([C@@H](C)CO)C[C@@H](C)[C@H](CN(C)S(=O)(=O)c2cccs2)OCCCC[C@H](C)O3)cc1` is -3.15%; for `COc1ccc(-c2ccc([C@H]3[C@H](CO)N4C(=O)CN(C(=O)C5CC5)C[C@@H]34)cc2)cc1` it is 4.63%.
In the case of `C[C@H]1CN([C@@H](C)CO)C(=O)c2c(c3ccccc3n2C)-c2ccccc2CO[C@@H]1CN(C)S(=O)(=O)c1ccc([N+](=O)[O-])cc1`, the inhibition is 23.9%.
The figure for `Cc1ccc(S(=O)(=O)N[C@@H]2C=C[C@@H](CC(=O)NCc3ccc(Cl)c(Cl)c3)O[C@H]2CO)cc1` is 31%.
Under `CN1[C@H](C(=O)Nc2nccs2)[C@@H](CO)[C@@H]2Cn3c(ccc(-c4ccccc4F)c3=O)[C@@H]21` stands -2.79%; under `O=C(C1CCOCC1)N1CC[C@@H]2[C@@H](CO)Nc3ccc(-c4cccc(F)c4)cc3[C@@H]21`, -12.5%; under `C[C@H]1CN([C@@H](C)CO)C(=O)c2ccccc2-c2ccccc2CO[C@H]1CN(C)S(=O)(=O)c1cn(C)cn1`, 10.4%.
Under `CCS(=O)(=O)N1CC2(CN(C(=O)c3ccc(F)cc3)[C@@H](CO)c3[nH]c4cc(OC)ccc4c32)C1` stands 11.6%; under `CCCN1C[C@@H](C)[C@H](OC)CN(C)C(=O)c2cc(NS(=O)(=O)c3ccccc3)ccc2OC[C@@H]1C`, -22.6%.
As to `O=C1C[C@H](c2ccccc2)C(=O)N[C@H](c2ccccc2)C/C=C\C[C@H](c2ccccc2)N1`, the inhibition is -5.88%.
For `Cc1ccccc1-c1ccc([C@H]2[C@@H](CO)N3CCCCN(S(=O)(=O)Cc4ccccc4)C[C@@H]23)cc1`, the inhibition was 66% (active).
Turning to `CN1C(=O)c2cc(NC(=O)Nc3ccccc3Cl)ccc2OC[C@@H]2O[C@@H](CC(=O)O)CC[C@H]21`, the inhibition is -2.71%.
In the case of `C[C@@H](NC(=O)C[C@@H]1CC[C@H]2[C@@H](COc3ccc(NC(=O)C4CCOCC4)cc3C(=O)N2C)O1)c1ccccc1`, the inhibition is -5.56%.
Consider `COc1ccccc1C#Cc1ccc([C@H]2[C@H](CO)N3CCCCN(C(=O)C4CCC4)C[C@@H]23)cc1`, for which the inhibition is 68.7% (active).
In the case of `C[C@@H](NC(=O)C[C@H]1C=C[C@H](NS(=O)(=O)c2cccc(F)c2)[C@H](CO)O1)c1ccccc1`, the inhibition is -23.7%.
On to `COc1ccc2c3c(n(C)c2c1)[C@H](CO)N(C)CC31CCN(C(=O)NC(C)C)CC1`, for which the inhibition was 18.6%.
In the case of `COCC(=O)Nc1ccc2c(c1)[C@H]1C[C@@H](CC(=O)N3CCOCC3)O[C@H](CO)[C@H]1O2`, the inhibition is -2.81%.
The figure for `O=C(CC1CC1)N1CC(=O)N2[C@H](C1)[C@H](c1ccc(C#Cc3cccc(F)c3)cc1)[C@@H]2CO` is 23.8%.
As for `CO[C@H]1CC[C@@H]2CCOc3ccc(C#N)cc3C(=O)N(C)C[C@@H](c3ccccc3)CC(=O)N(C)C[C@@H]1O2`, the inhibition is -39.9%.
With `COc1ccccc1C#Cc1ccc([C@@H]2[C@@H](C#N)N(C(=O)C3CCC3)[C@@H]2CO)cc1`, the inhibition is 21%.
Take `O=C(C[C@H]1CC[C@H]2[C@@H](COC[C@@H](O)CN2C(=O)c2ccc3c(c2)OCO3)O1)NC1CCC1`: the inhibition is 11%.
The figure for `O=C(c1cccc(F)c1)N1CCCCN2[C@H](CO)[C@H](c3ccc(C#CC4(O)CCCC4)cc3)[C@@H]2C1` is 58.8% (active); for `COCC(=O)N1[C@H](CO)[C@H](c2ccc(C#CC(C)C)cc2)[C@@H]1CNC(C)=O` it is 26.8%.
Under `CCC(=O)N(CC(C)C)C[C@@H]1[C@@H](c2ccccc2)[C@H](CO)N1C(=O)C1CCC1` stands 3.26%.
On to `COCCNC(=O)c1cc2c(c(-c3cccc(C4=CCCCC4)c3)n1)[C@@H](CCO)N([S@](=O)C(C)(C)C)C2`, for which the inhibition is -10.8%.
Take `COc1ccccc1S(=O)(=O)N1CC[C@@H]2[C@H]1c1cc(-c3cccc(C#N)c3)ccc1N(C)[C@H]2CO`: the inhibition is 62.1% (active).
The figure for `CS(=O)(=O)N1[C@@H](CO)[C@@H](c2ccccc2)C12CN(Cc1cc(F)ccc1F)C2` is 2.97%.

The inhibition is the drop in the measured response relative to a control, in per cent.
